Where “and” joins values, the source holds several entries; their conditions need not be identical. Equal values may be shown once. Results filed as inconclusive are left out. Unmarked numbers belong to inactive results. Calls of active or inactive are those of the source. The call rests on the fitted dose curve; in most records, active means well fitted curve in the direction sought with a large enough effect; inconclusive means small, poorly fitted or top-dose-only effect, or another doubt; inactive means no such curve, though single readings can be large; an effect the other way counts as inactive or inconclusive.
Tests used:
[1] = molecular target: Cellular tumor antigen p53 (Homo sapiens) (UniProt P04637); assay: Primary qHTS for small molecule compounds that upregulate eGFP-tagged delta133p53alpha (in N-terminal) cells. (AID 2060322); conditions: NCI-H358 eGFP-delta133p53alpha fluorescence, 24 h; activation: hits give high values;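 further: cells pre-induced with doxycycline then dosed without doxycycline; 0% = DMSO vehicle and 100% = reference activator; nearly all actives have a fitted effect of over 75% in size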
Sequence of Cellular tumor antigen p53 (Homo sapiens) (P04637 whole entry, looked up): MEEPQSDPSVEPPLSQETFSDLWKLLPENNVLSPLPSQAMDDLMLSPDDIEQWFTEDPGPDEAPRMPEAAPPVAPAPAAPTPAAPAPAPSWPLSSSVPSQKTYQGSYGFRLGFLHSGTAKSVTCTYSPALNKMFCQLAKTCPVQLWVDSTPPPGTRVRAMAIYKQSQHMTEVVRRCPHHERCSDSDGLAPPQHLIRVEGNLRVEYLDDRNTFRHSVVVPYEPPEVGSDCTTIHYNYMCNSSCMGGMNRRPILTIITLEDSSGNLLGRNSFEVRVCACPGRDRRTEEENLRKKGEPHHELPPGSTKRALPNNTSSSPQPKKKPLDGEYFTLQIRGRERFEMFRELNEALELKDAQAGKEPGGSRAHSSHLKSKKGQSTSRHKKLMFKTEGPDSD
Outline: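 NCI-H358 cells pre-induced 24 h with 10 ng/ml doxycycline for eGFP-delta133p53alpha, plated dox-free and exposed 24 h at 37C to titrated compounds. Fixed, Hoechst-stained; gated GFP peak intensity by laser scanning cytometry, normalized to DMSO (0%) and 57.5 uM 5-azacytidine (100%).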

[2] = molecular target: Aldehyde dehydrogenase, mitochondrial (Homo sapiens) (UniProt P05091); assay: qHTS for Inhibitors of the Aldehyde Dehydrogenase Family (ALDH2) Primary screen (AID 2061308); conditions: ALDH2 enzyme inhibition qHTS, 1536-well; series mostly up to 56 µM;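 further: plate controls were vehicle for no effect and reference inhibitor for full effect; nearly all actives have a fitted effect of over 55% in size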
[3] = qHTS for Inhibitors of the Aldehyde Dehydrogenase Family (ALDH1A2, ALDH1A3, ALDH2, ALDH3A1) (AID 2061307); conditions: ALDH inhibition qHTS; series mostly up to 50.3 µM; further: nearly all actives have a fitted effect of over 50% in size; on Potency: test system not described further here; potency means the concentration at half of the fitted maximal effect
[4] = molecular target: Retinaldehyde dehydrogenase 3 (Homo sapiens) (UniProt P47895); assay: qHTS for Inhibitors of the Aldehyde Dehydrogenase Family (ALDH1A3) Confirmatory screens (AID 2061311); conditions: ALDH inhibition qHTS; series mostly up to 46 µM; further: nearly all actives have a fitted effect of over 60% in size; further: potency means the concentration at half of the fitted maximal effect
[5] = molecular target: Retinaldehyde dehydrogenase 3 (Homo sapiens) (UniProt P47895); assay: qHTS for Inhibitors of the Aldehyde Dehydrogenase Family (ALDH1A3) Primary screen (AID 2061315); conditions: ALDH inhibition qHTS; series mostly up to 56 µM; further: potency means the concentration at half of the fitted maximal effect
[6] = molecular target: Aldehyde dehydrogenase 1A1 (Homo sapiens) (UniProt P00352); assay: qHTS for Inhibitors of the Aldehyde Dehydrogenase Family (ALDH1A1) Confirmatory screens (AID 2061316); conditions: ALDH inhibition qHTS; series mostly up to 47.3 µM; further: nearly all actives have a fitted effect of over 65% in size; further: potency means the concentration at half of the fitted maximal effect
[7] = molecular target: Retinal dehydrogenase 2 (Homo sapiens) (UniProt O94788); assay: qHTS for Inhibitors of the Aldehyde Dehydrogenase Family (ALDH1A2) Confirmation screens (AID 2061314); conditions: ALDH1A2 enzyme inhibition qHTS confirmation; series mostly up to 45.9 µM; further: nearly all actives have a fitted effect of over 65% in size; further: potency means the concentration at half of the fitted maximal effect
[8] = BET inhibitor-based combinations targeting novel dependencies in MECOM-rearranged (r) AML: OCI-AML3 cell line (AID 2202232); conditions: CellTiter-Glo luminescence, 48 h; Potency: OCI-AML3 viability; series mostly up to 46 µM;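 further: plate controls were DMSO vehicle wells for no effect and wells without cells for full effect; nearly all actives have a fitted effect of over 35% in size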
Outline: (§1)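 Each compound was tested at eleven concentrations on cells seeded at 500/well. After two days' incubation, ATP-based luminescence reported viability; responses relative to DMSO and blank wells yielded AUC and cell-line-centred Z-AUC.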

[9] = BET inhibitor-based combinations targeting novel dependencies in MECOM-rearranged (r) AML: MV-4-11 cell line (AID 2202233); conditions: MV-4-11 AML viability, CellTiter-Glo luminescence, 48 h; series mostly up to 46 µM;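 further: plate controls were DMSO for no effect and blank wells for full effect; nearly all actives have a fitted effect of over 45% in size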
Outline: (§2)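 First, 500 cells per well were seeded; next, drugs were pinned as 11-point doses; then plates sat 48 hr in the incubator; finally CellTiter-Glo was added and luminescence read, with AUC and Z-AUC computed.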

[10] = BET inhibitor-based combinations targeting novel dependencies in MECOM-rearranged (r) AML: HNT-34 cell line (AID 2202234); conditions: HNT-34 AML viability, CellTiter-Glo luminescence, 48 h; series mostly up to 46 µM;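 further: plate controls were vehicle wells for no effect and cell-free wells for full effect; nearly all actives have a fitted effect of over 35% in size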
Outline: as §2

[11] = BET inhibitor-based combinations targeting novel dependencies in MECOM-rearranged (r) AML: UCSD-AML1 cell line (AID 2202235); conditions: UCSD-AML1 AML cells viability, CellTiter-Glo, 48 h; series mostly up to 46 µM;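 further: plate controls were DMSO vehicle wells for no effect and blank wells for full effect; nearly all actives have a fitted effect of over 40% in size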
Outline: as §2

[12] = BET inhibitor-based combinations targeting novel dependencies in MECOM-rearranged (r) AML: AML-191 cell line (AID 2202236;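 further: plate controls were vehicle wells for no effect and wells without cells for full effect; nearly all actives have a fitted effect of over 35% in size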); conditions: AML-191 viability, CellTiter-Glo luminescence, 48 h; series mostly up to 46 µM
Outline: as §1

[13] = BET inhibitor-based combinations targeting novel dependencies in MECOM-rearranged (r) AML: AML-194 cell line (AID 2202237;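 further: plate controls were vehicle wells for no effect and wells without cells for full effect; nearly all actives have a fitted effect of over 40% in size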); conditions: AML-194 (MECOM-r AML) viability, CellTiter-Glo, 48 h; series mostly up to 46 µM
Outline: as §1

[14] = molecular target: Retinaldehyde dehydrogenase 3 (Homo sapiens) (UniProt P47895); assay: qHTS for Inhibitors of the Aldehyde Dehydrogenase Family (ALDH1A3) Validation screen (AID 2061312); conditions: ALDH1A3 enzyme inhibition qHTS validation, fluorescence; series mostly up to 84.7 µM; further: potency means the concentration at half of the fitted maximal effect; nearly all actives have a fitted effect of over 45% in size

COC(=O)C1=CO[C@@H](O[C@@H]2O[C@H](CO)[C@@H](O)[C@H](O)[C@H]2O)[C@@H]2C(CO)=CC[C@H]12
activation [1]: 0%
Potency [2]: inactive

CC1(C)CC2C=C(C(=O)O)C3COC(=O)C(O)(CO)C23C1 (stereo not given)
activation [1]: -13%
Potency [2]: inactive

O=C(/C=C/c1ccccc1O)O[C@@H]1O[C@H](CO)[C@@H](O)[C@H](O)[C@H]1O
activation [1]: 0%
Potency [2]: inactive

C=C1CCC2C(C)(COC3OC(COC(=O)CC(=O)O)C(O)C(O)C3O)CCCC2(C)C1CCC1=CCOC1=O (stereo not given)
activation [1]: 8.4%
Potency [2]: inactive

C=CCC1=C[C@]2(OC)[C@H](C)[C@@H](c3ccc(OC)c(OC)c3)O[C@]2(OC)CC1=O
activation [1]: -3.57%
Potency [2]: inactive

CC(C)c1ccc2c(c1)CCC1[C@](C)(C(=O)O)CCC[C@]21C (stereo not given in full)
activation [1]: 9.82%
Potency [3]: inactive
Potency [4]: inactive
Potency [5]: inactive
Potency [6]: inactive

OC[C@H]1O[C@@H](Oc2ccc(O)c3cccc(O)c23)[C@H](O)[C@@H](O)[C@@H]1O
activation [1]: -13%
Potency [3]: 7.83 µM (active)
Potency [4]: 0.985 µM (active)
Potency [7]: 2.47 µM (active)
Potency [5]: 1.78 µM (active)

CC(CCc1ccc(O)cc1)O[C@@H]1O[C@H](CO[C@@H]2OC(CO)[C@H](O)[C@H]2O)[C@@H](O)[C@H](O)[C@H]1O (stereo not given in full)
activation [1]: -13.7%
Potency [2]: inactive

CC[n+]1c(/C=C/C=C2/N(C)c3ccccc3C2(C)C)sc2ccccc21
activation [1]: -26.3%
Potency [3]: 22.5 µM (active)
Potency [4]: 12.7 µM (active)
Potency [7]: 12.7 µM (active)
Potency [6]: 12.7 µM (active)

COc1ccc(/C=C/C(=O)N2CCCC2)cc1
activation [1]: 2.68%
Potency [2]: inactive

CC1=CCC2C(C)(CO)CCCC2(CO)C1CO (stereo not given)
activation [1]: -19.8%
Potency [3]: inactive
Potency [2]: inactive
Potency [5]: inactive

COc1cc(C2c3cc4c(c(O)c3CC(CO)C2C(=O)O)OCO4)cc(OC)c1O (stereo not given)
activation [1]: 9.82%
Potency [2]: inactive

Cn1c(N2CCCCS2(=O)=O)nc(C(=O)NCc2ccc(F)cc2)c(O)c1=O
activation [1]: 0.955%
Potency [3]: 12.7 µM (active)
Potency [5]: inactive
Potency [6]: inactive

Cc1cc(C)c2c(N)c(C(=O)NCc3ccc(Cl)cc3)sc2n1
activation [1]: 13.4%
Potency [3]: 1.12 µM (active)
Potency [2]: inactive
Potency [5]: inactive
Potency [6]: 14.2 µM (active)

O=C(NNc1ccccc1)c1ccncc1
activation [1]: -8.33%
Potency [3]: inactive
Potency [7]: inactive
Potency [6]: inactive
Potency [8]: inactive
Potency [9]: inactive
Potency [10]: inactive
Potency [11]: inactive
Potency [12]: inactive
Potency [13]: inactive

Cc1c(Cc2ccc3ccccc3n2)c2cc(F)ccc2n1CC(=O)O
activation [1]: -10%
Potency [3]: 3.18 µM (active)
Potency [2]: inactive
Potency [5]: inactive

COC(CCc1ccc(O)cc1)CC(=O)CCc1ccc(O)cc1 (stereo not given)
activation [1]: 7.63%
Potency [3]: inactive
Potency [5]: inactive
Potency [6]: inactive

COc1c(C(C)C)c(O)c(O)c2c1C(OC)[C@H]1OC(=O)[C@@]23CCCC(C)(C)[C@H]13 (stereo not given in full)
activation [1]: -1.79%
Potency [3]: inactive
Potency [4]: 6.97 µM (active)
Potency [7]: 15.6 µM (active)
Potency [5]: 2.82 µM (active)

Oc1ccc(O)cc1
activation [1]: 17.5% and -0.402%
Potency [3]: 11.3 µM (active)
Potency [4]: 4.49 µM (active)
Potency [14]: 0.794 µM (active)
Potency [6]: 11.3 µM (active)

COc1c(C)c(C(=O)c2ccc(N)c(C(=O)O)c2)n2ccccc12
activation [1]: 10% and 14.3%
Potency [2]: inactive

O=C(CC1CC(c2ccc(F)cc2F)=NO1)N1CCOCC1 (stereo not given)
activation [1]: 1.43%
Potency [2]: inactive

Cc1onc(-c2ccccc2)c1C(=O)N[C@@H]1C(=O)N2[C@@H]1SC(C)(C)[C@@H]2C(=O)O
activation [1]: -0.333% and 17%
Potency [3]: inactive
Potency [2]: inactive
Potency [5]: inactive

CN(C)c1ccc(NC(=O)NS(=O)(=O)c2ccc(Cl)cc2)cc1
activation [1]: -1.67%
Potency [3]: 6.34 µM (active)
Potency [4]: 2.83 µM (active)
Potency [7]: 10.1 µM (active)
Potency [6]: 7.98 µM (active)

CC(NC(=O)CC(=O)O)c1nc2ccccc2c(=O)[nH]1 (stereo not given)
activation [1]: -5.36%
Potency [3]: inactive
Potency [2]: inactive
Potency [6]: 1.27 µM (active)

CO[C@]1(NC(=O)CSC(F)F)C(=O)N2C(C(=O)O)=C(CSc3nnnn3CCO)CO[C@H]21
activation [1]: -7.53%
Potency [3]: inactive
Potency [4]: inactive
Potency [7]: inactive
Potency [5]: inactive
Potency [6]: 14.2 µM (active)

O=C(/C=C/c1ccc(O)c(O)c1)O[C@@H]1[C@@H](O)[C@H](OC2CCCCC2O)O[C@H](CO)[C@H]1O (stereo not given in full)
activation [1]: 2.29%
Potency [3]: inactive
Potency [4]: 5.51 µM (active)
Potency [7]: inactive
Potency [5]: 3.98 µM (active)

Source: PubChem BioAssay (NCATS)
